According to PubChem BioAssay AID1159580 (chemical genetic matrix, 2015):
“And” between values parts separate entries of the source, which are not always exact repeats. Identical values can stand only once. The campaign covered roughly 5,500 compounds. About 2,000 (36%) were called active. About 18% were inconclusive and are not listed. Cut-off read from the data, not from the text of the source: active = normalized growth mostly below about 0.91 (no sharp cut-off); inconclusive = no clear call, values can overlap the other calls; inactive = mostly above about 0.92. The list shows a part of the results.

Assay: chemical genetic growth profiling, strain panel (AID 1159580);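 note: tested at 20 µM; growth read once vehicle control cultures reached saturation at 30 °C; 1 = growth at the plate median or of vehicle wells; lower values mean less growth of the strain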
Conditions: growth OD

Measured: normalized growth

CCCCC[C@H]1C(=O)O[C@H](C)[C@H](NC(=O)c2cccc(NC=O)c2O)C(=O)O[C@@H](C)[C@@H]1OC(=O)CC(C)C
0.875 (inactive) and 0.859 (active): S. cerevisiae deletion strains, locus YJL095W, strain BCK1, stronger effect = lower value
inactive: S. cerevisiae deletion strains, locus YBR021W, strain FUR4, stronger effect = lower value 0.965 | S. cerevisiae deletion strains, locus YBR229C, strain ROT2, stronger effect = lower value 0.949 | S. cerevisiae deletion strains, locus YCL029C, strain bik1, stronger effect = lower value 0.922 | S. cerevisiae deletion strains, locus YDL074C, strain BRE1, stronger effect = lower value 0.797 | S. cerevisiae deletion strains, locus YDL101C, strain DUN1, stronger effect = lower value 0.936 | S. cerevisiae deletion strains, locus YDL185W, strain tfp1, stronger effect = lower value 0.919 | S. cerevisiae deletion strains, locus YDR101C, strain arx1, stronger effect = lower value 0.93 | S. cerevisiae deletion strains, locus YDR162C, strain NBP2, stronger effect = lower value 0.905 | S. cerevisiae deletion strains, locus YDR502C, strain sam2, stronger effect = lower value 0.939 | S. cerevisiae deletion strains, locus YEL061C, strain CIN8, stronger effect = lower value 0.936 | S. cerevisiae deletion strains, locus YER110C, stronger effect = lower value 0.979 | S. cerevisiae deletion strains, locus YER155C, strain BEM2, stronger effect = lower value 0.978 | S. cerevisiae deletion strains, locus YGL248W, strain PDE1, stronger effect = lower value 0.912 | S. cerevisiae deletion strains, locus YHR030C, strain SLT2, stronger effect = lower value 0.947 and 0.873 | S. cerevisiae deletion strains, locus YHR079C, strain IRE1 (second series), stronger effect = lower value 0.943 | S. cerevisiae deletion strains, locus YHR079C, strain IRE1, stronger effect = lower value 0.863 | S. cerevisiae deletion strains, locus YHR094C, strain hxt1, stronger effect = lower value 0.933 | S. cerevisiae deletion strains, locus YIL066C, strain RNR3, stronger effect = lower value 0.88 | S. cerevisiae deletion strains, locus YIL073C, strain SPO22, stronger effect = lower value 0.844 | S. cerevisiae deletion strains, locus YIR030C, strain dcg1, stronger effect = lower value 0.946 | S. cerevisiae deletion strains, locus YJL134W, strain LCB3, stronger effect = lower value 0.932 | S. cerevisiae deletion strains, locus YJL168C, strain set2, stronger effect = lower value 0.933 | S. cerevisiae deletion strains, locus YJL187C, strain SWE1 (second series), stronger effect = lower value 0.889 | S. cerevisiae deletion strains, locus YJR066W, strain TOR1, stronger effect = lower value 0.861 | S. cerevisiae deletion strains, locus YKL068W, stronger effect = lower value 1.02 | S. cerevisiae deletion strains, locus YKL085W, strain MDH1 (second series), stronger effect = lower value 0.961 | S. cerevisiae deletion strains, locus YKL085W, strain MDH1, stronger effect = lower value 0.961 | S. cerevisiae deletion strains, locus YKL190W, strain CNB1, stronger effect = lower value 0.933 | S. cerevisiae deletion strains, locus YKR001C, strain vps1, stronger effect = lower value 0.922 | S. cerevisiae deletion strains, locus YLR039C, strain RIC1, stronger effect = lower value 0.933 | S. cerevisiae deletion strains, locus YLR058C, strain SHM2, stronger effect = lower value 0.932 | S. cerevisiae deletion strains, locus YLR102C, strain apc9, stronger effect = lower value 0.944 | S. cerevisiae deletion strains, locus YLR262C, strain YPT6, stronger effect = lower value 0.84 | S. cerevisiae deletion strains, locus YLR268W, strain sec22, stronger effect = lower value 0.923 | S. cerevisiae deletion strains, locus YLR330W, strain CHS5, stronger effect = lower value 0.962 | S. cerevisiae deletion strains, locus YLR342W, strain FKS1 (second series), stronger effect = lower value 0.887 | S. cerevisiae deletion strains, locus YLR371W, strain rom2, stronger effect = lower value 0.921 | S. cerevisiae deletion strains, locus YLR418C, strain cdc73, stronger effect = lower value 0.893 | S. cerevisiae deletion strains, locus YML016C, strain PPZ1, stronger effect = lower value 0.946 | S. cerevisiae deletion strains, locus YML124C, strain tub3, stronger effect = lower value 0.943 | S. cerevisiae deletion strains, locus YMR263W, strain SAP30, stronger effect = lower value 0.921 | S. cerevisiae deletion strains, locus YMR307W, strain GAS1, stronger effect = lower value 0.616 | S. cerevisiae deletion strains, locus YNL067W, strain RPL9B, stronger effect = lower value 0.921 | S. cerevisiae deletion strains, locus YNL233W, strain BNI4, stronger effect = lower value 0.914 | S. cerevisiae deletion strains, locus YNL307C, strain MCK1, stronger effect = lower value 0.967 | S. cerevisiae deletion strains, locus YNL322C, strain KRE1, stronger effect = lower value 0.937 | S. cerevisiae deletion strains, locus YOL006C, strain TOP1, stronger effect = lower value 0.736 | S. cerevisiae deletion strains, locus YOL012C, strain htz1 0.619 | S. cerevisiae deletion strains, locus YOL147C, strain pex11, stronger effect = lower value 0.942 | S. cerevisiae deletion strains, locus YOR061W, strain CKA2, stronger effect = lower value 0.895 | S. cerevisiae deletion strains, locus YOR069W, strain VPS5, stronger effect = lower value 0.932 | S. cerevisiae deletion strains, locus YOR136W, strain idh2, stronger effect = lower value 0.983 | S. cerevisiae deletion strains, locus YOR231W, strain MKK1, stronger effect = lower value 0.864 | S. cerevisiae deletion strains, locus YOR316C, strain cot1, stronger effect = lower value 0.945 | S. cerevisiae deletion strains, locus YPL256C, strain CLN2, stronger effect = lower value 0.912 | S. cerevisiae deletion strains, locus YPR119W, strain clb2, stronger effect = lower value 0.939 | S. cerevisiae deletion strains, locus YPR167C, strain met16, stronger effect = lower value 0.939 | S. cerevisiae deletion strains, strain wtn01, stronger effect = lower value 0.901
active: S. cerevisiae deletion strains, locus YDL035C, strain GPR1, stronger effect = lower value 0.839 | S. cerevisiae deletion strains, locus YDL134C, strain PPH21, stronger effect = lower value 0.86 | S. cerevisiae deletion strains, locus YDL192W, strain arf1, stronger effect = lower value 0.91 | S. cerevisiae deletion strains, locus YDR318W, strain mcm21, stronger effect = lower value 0.908 | S. cerevisiae deletion strains, locus YDR388W, stronger effect = lower value 0.913 | S. cerevisiae deletion strains, locus YER167W, strain BCK2, stronger effect = lower value 0.904 | S. cerevisiae deletion strains, locus YGL078C, strain dbp3, stronger effect = lower value 0.895 | S. cerevisiae deletion strains, locus YGL086W, strain mad1, stronger effect = lower value 0.923 | S. cerevisiae deletion strains, locus YGR135W, strain pre9, stronger effect = lower value 0.891 | S. cerevisiae deletion strains, locus YGR252W, strain gcn5, stronger effect = lower value 0.684 | S. cerevisiae deletion strains, locus YHR129C, strain ARP1, stronger effect = lower value 0.904 | S. cerevisiae deletion strains, locus YHR200W, strain rpn10, stronger effect = lower value 0.904 | S. cerevisiae deletion strains, locus YIL125W, strain kgd1, stronger effect = lower value 0.896 | S. cerevisiae deletion strains, locus YJR043C, strain POL32, stronger effect = lower value 0.838 | S. cerevisiae deletion strains, locus YLR113W, strain HOG1, stronger effect = lower value 0.777 | S. cerevisiae deletion strains, locus YML032C, strain rad52, stronger effect = lower value 0.83 | S. cerevisiae deletion strains, locus YMR078C, strain ctf18, stronger effect = lower value 0.9 | S. cerevisiae deletion strains, locus YMR223W, strain ubp8, stronger effect = lower value 0.88 | S. cerevisiae deletion strains, locus YNL183C, strain NPR1, stronger effect = lower value 0.827 | S. cerevisiae deletion strains, locus YNL250W, strain rad50, stronger effect = lower value 0.853 | S. cerevisiae deletion strains, locus YNL271C, strain bni1, stronger effect = lower value 0.9 | S. cerevisiae deletion strains, locus YNL298W, strain CLA4, stronger effect = lower value 0.891 | S. cerevisiae deletion strains, locus YNR052C, strain pop2, stronger effect = lower value 0.874 | S. cerevisiae deletion strains, locus YOR144C, strain elg1, stronger effect = lower value 0.933 | S. cerevisiae deletion strains, locus YOR184W, strain ser1, stronger effect = lower value 0.674 | S. cerevisiae deletion strains, locus YPR141C, strain kar3, stronger effect = lower value 0.9 | S. cerevisiae deletion strains, locus YPR163C, strain tif3, stronger effect = lower value 0.893 | S. cerevisiae strains, strain wild type, stronger effect = lower value 0.895
